About 83,000 compounds went through this panel and 20% of them were active in at least one assay; those are over-represented in the sample as a whole.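 Assay: single dose, 48 h. Readout: percent growth (0 = no net growth; negative = cell death). Active: <10.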 Active and inactive are the calls of the source.
Test system: MDA-MB-468 breast
Test: NCI-60 one-dose screen, 48 h (100 = growth as untreated, 0 = no growth, -100 = all killed)
Details: 10 µM unless noted

Compound	growth
CC(=O)N1C(=S)NC(=O)C1CC(C)C (stereo unspecified)	100% (inactive)
COc1cc(-c2csc(NC(=O)c3cc(F)cc(C(F)(F)F)c3)n2)cc(OC)c1OC	-1.52% (active)
O=C(NN1C(=O)CSC1c1cccc([N+](=O)[O-])c1)c1ccc(NC(=O)c2ccccn2)cc1 (stereo unspecified)	98.8% (inactive)
O=C(O)c1cn(C2CC2)c2cc(N3CCN(C(=O)CSc4nc(NS(=O)(=O)c5ccccc5)cc(=O)[nH]4)CC3)c(F)cc2c1=O	98.7% (inactive)
C#C[C@]1(O)CC[C@H]2[C@@H]3CC=C4c5sc(N(C)c6ccccc6)nc5CC[C@]4(C)[C@H]3CC[C@@]21C	76.2% (inactive)
CC1(C)CC[C@]2(C(=O)N[C@H](CO)Cc3ccccc3)CC[C@]3(C)C(=CC[C@@H]4[C@@]5(C)CCCNC(C)(C)[C@@H]5CC[C@]43C)[C@@H]2C1	37.8% (inactive)
CC(=O)Oc1ccccc1C(=O)N=C1[Se]CCN1C(=O)c1ccccc1OC(C)=O	-25.6% (active)
O=C(c1ccccc1)c1ccc(Cl)c([N+](=O)[O-])c1	77.7% (inactive)
COc1ccc(S(=O)(=O)n2ccc(-c3ccc4c(c3)CCC(C)(C)O4)n2)cc1OC	28.4% (inactive)
COc1ccc(N=C(c2ccccc2)C2C(=O)c3ccccc3C2=O)cc1	72.5% (inactive)
Nc1ccc(Cl)c(S(=O)(=O)O)c1	99.3% (inactive)
